Compound activity from PubChem BioAssay.
Most compounds without a hit are left out; they make up all but 4% or so of the library.
VHR inh abs – DUSP3 (human) phosphatase inhibition | recombinant VHR phosphatase, pNPP absorbance | 290,000 tested, 0.52% active | inhibition, % at 13.3 µM | AID 1654; in the data active = inhibition above about 50%
Target sequence (P51452 whole entry, looked up): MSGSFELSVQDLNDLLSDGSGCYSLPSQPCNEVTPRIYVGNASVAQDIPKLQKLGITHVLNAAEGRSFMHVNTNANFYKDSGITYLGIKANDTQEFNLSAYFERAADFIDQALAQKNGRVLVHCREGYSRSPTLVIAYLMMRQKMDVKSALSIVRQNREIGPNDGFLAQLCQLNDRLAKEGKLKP
Autofluor counter – counter-screen for toxin protease inhibitors: compound fluorescence. compound autofluorescence counterscreen, microsphere flow cytometry; hits give high values. fluorescence intensity (no concentration beside the values). 360,000 tested, 3.1% active. AID 624483; in the data active = fluorescence intensity above about 16000; inconclusive = no clear call, values can overlap the other calls
MazF activator – activators of E. coli MazEF toxin-antitoxin RNase. activation, % at 20 µM. FAM/BHQ RNA-DNA oligo cleavage fluorescence, 5 h. P0AE70. 350,000 tested, 0.32% active; in the data active = activation above about 50%
Target sequence (P0AE70 whole entry, looked up): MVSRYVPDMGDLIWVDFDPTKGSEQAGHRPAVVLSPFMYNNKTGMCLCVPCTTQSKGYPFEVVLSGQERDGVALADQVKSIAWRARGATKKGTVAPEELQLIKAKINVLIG
Anthrax LF prot – anthrax lethal factor protease inhibition; 360,000 tested, 0.12% active; inhibition, % at 10 µM; AID 588501; multiplex microsphere protease cleavage assay, LF; P15917; also: plate controls were buffer without enzyme for full effect and enzyme alone for no effect
BoNT-A LC inh2 – blocks Botulinum neurotoxin A light chain protease. multiplex microsphere protease substrate cleavage, flow cytometry. inhibition, % at 10 µM. 360,000 tested, 0.17% active; also: plate controls were buffer without enzyme for full effect and enzyme alone for no effect
BoNT-F LC inh – blocks Botulinum neurotoxin F light chain protease | Multiplex microsphere protease cleavage assay, flow cytometry | inhibition, % at 10 µM | 360,000 tested, 0.22% active; in the data active = inhibition above about 35%, passing the limit was not always enough; inconclusive = no clear call, values can overlap the other calls; also: plate controls were buffer without enzyme for full effect and enzyme alone for no effect
Numbers without * were called inactive; i = inactive; ? = inconclusive; nt = no result shown; + = active, no number. Rule as the data show it, unless noted: active = inhibition above about 30%; inconclusive = no clear call, values can overlap the other calls; inactive = below that.

SMILES | VHR inh abs | Autofluor counter | MazF activator | Anthrax LF prot | BoNT-A LC inh2 | BoNT-F LC inh
COc1ccc(C(=O)NCc2cccc(Cl)c2)cc1S(=O)(=O)N1CCOCC1 | nt | 6747 | 0 | -5 | -1 | -7
Cn1cnnc1SCC(=O)Nc1cc(C(F)(F)F)ccc1N1CCOCC1 | 23 | 4099 | 10 | -9 | 0 | 3
COc1ccc(OC)c(-n2c(C)cc(/C=C3\C(=N)N4N=C(CC(=O)N5CCOCC5)SC4=NC3=O)c2C)c1 | -4 | 5591 | -13 | 2 | 1 | -2
COc1ccc(C2=NOC3(CC(=O)N(c4ccc5ccccc5c4)C3=O)C2)c(OC)c1 (stereo not drawn) | 27 | 17080* | 0 | -2 | ? | -7
CCOc1ccccc1NC(=O)c1oc2ccccc2c1NC(=O)C1CCCO1 (stereo not drawn) | 26 | 4029 | 4 | -6 | 0 | 1
CC(C)c1cc(=O)oc2c3c4c(cc12)CCCN4CCC3 | 18 | 4291 | 88* | -5 | 5 | -8
COCCNc1ccc(S(=O)(=O)N2CCCC2)cn1 | 9 | 3539 | 5 | -1 | 1 | 6
Cn1c(-c2ccc(F)cc2)cnc1NCc1ccccc1 | -4 | 17208* | -4 | -4 | -3 | -6
CCc1cc(N2CCOCC2)cc2c1[nH]c1ccccc12 | 8 | 17063* | 27 | -10 | 8 | 8
CCOC(=O)N1CCC(NC(=O)CCc2c(C)nc3ncnn3c2C)CC1 | 42 | 22017* | 1 | -1 | ? | 1
Clc1ccc(Nc2nc3ccccc3n3nnnc23)cc1 | -6 | 20275* | 22 | -3 | 1 | 1
O=c1cc(C(F)(F)F)c2cc3c4c(c2o1)CCCN4CCC3 | -12 | 3966 | i | 16 | 15 | 8
COc1ccc(CCNC(=O)c2nnc(Cc3c(F)cccc3Cl)o2)cc1OC | -6 | 3713 | -11 | 1 | 0 | 6
COc1ccc(C2=NOC(C(=O)NCc3ccccc3)C2)cc1 (stereo not drawn) | 21 | 7990 | -8 | 3 | 1 | -2
C#CCONC(=O)c1cc(OCC(F)(F)F)ccc1OCC(F)(F)F | 53* | 22449* | 3 | -7 | 0 | -3
O=C(NCc1cccnc1)c1sc2ccccc2c1Cl | 22 | 24841* | -5 | -2 | ? | -7
CCCOc1ccc2oc(=O)c3c(c2c1)CCCN3C(=O)CN1CCN(c2ncccn2)CC1 | 56* | 4993 | 3 | -16 | -3 | ?
Cc1ccc(OCC(=O)Nc2ccc(Cl)cc2)c(-n2nc3ccccc3n2)c1 | 27 | 5370 | 69* | -2 | 2 | -8
Cc1cc(C)n(-c2nnc(C)n2/N=C/c2ccccc2F)n1 | 20 | 22946* | 3 | -1 | 0 | 2
Nc1c(C(=O)C2CC2)sc2nc(-c3ccccc3)cc(C(F)(F)F)c12 | -29 | 7328 | + | -4 | 8 | 10
O=C(O)CSc1nc2c(c(=O)[nH]1)CCCC2 | 12 | 24867* | 3 | -2 | -8 | -9
Cc1ccc(N2C(=O)CC(Cc3cc(C)cc(C)c3)C2=O)cc1 (stereo not drawn) | 15 | 4208 | 2 | -6 | -1 | -2
CCOc1ccc(C)cc1-n1nc2ccccc2n1 | 33 | 6055 | 1 | 6 | 0 | 3
COc1ccc(C(C(=O)NC2CCCC2)N(C(=O)c2snc(-c3ccc(F)cc3)c2N)c2ccccc2)cc1 (stereo not drawn) | 9 | 20660* | -12 | -1 | -1 | 0
Cn1c(=O)c(C(=O)NCCc2ccc(Cl)cc2)c(O)c2ccccc21 | 59* | 3842 | 0 | -20 | 1 | ?
SMILES | VHR inh abs | Autofluor counter | MazF activator | Anthrax LF prot | BoNT-A LC inh2 | BoNT-F LC inh
COc1cccc(CNS(=O)(=O)c2c(C(=O)N3CCCCC3)c(C)n(C)c2C)c1 | 54* | 6077 | 10 | 6 | 6 | 1
O=C(Nc1ccccc1)c1nn(-c2cccc(C(F)(F)F)c2)ccc1=O | 1 | 4834 | -21 | -5 | -2 | -4
Cc1occc1-c1nnc(SCC(=O)c2ccc(Cl)cc2)n1C | 3 | 4547 | 7 | 6 | 0 | 13
OC(c1ccccc1)(c1ccccc1)c1ccn[nH]1 | nt | 4486 | 8 | 1 | -1 | -9
CS(=O)(=O)N1CCN(c2ccccc2NC(=O)c2cccs2)CC1 | -15 | 2876 | -1 | -2 | 0 | -6
CS(=O)(=O)c1ccc(N2CCOCC2)c(S(C)(=O)=O)c1 | 20 | 20225* | -4 | 1 | 0 | 0
Cc1cccc(Oc2cc([N+](=O)[O-])cc3c2C(=O)Nc2ccccc2O3)c1 | -14 | 3226 | 5 | 0 | 2 | -1
CC1(C)CC(CCC(=O)Nc2ccc(S(N)(=O)=O)cc2)C(=O)O1 (stereo not drawn) | 10 | 22673* | -3 | -2 | ? | -3
CN(C)c1ccc(NC(=O)Nc2cccc(Cl)c2)cc1 | 5 | 19659* | 10 | -11 | 2 | -20
O=C(NCc1ccccc1)N[C@@H](Cc1ccccc1)C(=O)O | 5 | 16799* | -6 | -3 | ? | -5
CCOc1ccccc1C(=O)Nc1cc(Cl)ccc1O | 9 | 3764 | 68* | -4 | 0 | -19
COC(=O)c1cc(OC)c(OC)cc1NC(=O)c1c(-c2ccccc2Cl)noc1C | 26 | 21663* | -2 | 0 | 3 | 5
COc1ccc(S(=O)(=O)N2CCC(C(=O)NC3CCCCC3)CC2)cc1OC | nt | nt | 0 | nt | nt | nt
O=[N+]([O-])c1cc(-n2cnnn2)ccc1N1CCC(Cc2ccccc2)CC1 | 18 | 16952* | -6 | -4 | -1 | -5
O=C(c1cccnc1)N1CCc2ccccc2C1 | 51* | 8271 | -14 | 1 | 1 | 0
COc1cccc(-c2nnc3sc(-c4ccc(Cl)cc4)nn23)c1 | 22 | nt | nt | nt | nt | nt
O=C(NCc1ccccc1)NC(=O)c1ccncc1 | -4 | 20362* | -1 | -3 | -2 | -1
CC(=O)Nc1ccc(NC(=O)CSc2nc3ccccc3nc2N2CCC(C)CC2)cc1 | 48 | 5246 | 0 | 0 | 1 | -2
CN(C)S(=O)(=O)c1cccc(NC(=S)Nc2cc(Cl)cc(Cl)c2)c1 | 19 | 23036* | 0 | -1 | ? | -2
Clc1nssc1=Nc1ccc(Br)cc1 | 13 | 3207 | -11 | -2 | 0 | -2
Fc1ccc(C(c2nnnn2C2CCCC2)N2CCc3ccccc32)cc1 (stereo not drawn) | 5 | 17043* | 5 | -3 | -3 | -5
Cc1cccc(NS(=O)(=O)c2ccc(C3CCCCC3)cc2)n1 | 0 | 22937* | -1 | 0 | -2 | -3
NCCNC(=O)c1c(NC(=O)c2ccccc2)sc2c1CCCC2 | 54* | 3886 | 17 | -31 | 3 | ?
Cc1ccc(NC(=O)C2CCCN(c3ncccn3)C2)cc1C (stereo not drawn) | 17 | 3288 | 3 | -1 | 0 | 3
CC(=O)n1nc(-c2ccccc2)nc1NCc1ccc(F)cc1 | 5 | 4540 | -1 | -7 | -1 | -3
